Compound activity: PubChem BioAssay, National Center for Advancing Translational Sciences (NCATS)
aSyn yeast inh: inhibitors of alpha-synuclein toxicity in yeast. 370,000 compounds, 0.14% hits. Potency, µM (titrated, usually from 46.1 µM), usual class: activators. Yeast expressing alpha-synuclein, growth rescue, BacTiter-Glo, 24 h; further: nearly all actives have a fitted effect of over 65% in size
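Galactose-induced alpha-syn yeast (OD600=0.02, raffinose-pregrown) + pinned cpd, 24 hr, 30 deg C; growth by BacTiter-Glo luminescence. Growth restoration scores as activation.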
TDP-43 yeast inh: TDP-43 toxicity inhibition in yeast | TDP-43 expressing yeast growth rescue, BacTiter-Glo, 24 h | Potency, µM (highest dose often 46.1 µM), actives largely listed as activators | 410,000 compounds, 1.8% hits | AID 652104; further: nearly all actives have a fitted effect of over 50% in size
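In this qHTS, compounds that restore growth of yeast expressing TDP-43 appear as activators. Cells (OD600=0.02, galactose medium, raffinose-pregrown) are incubated with compound 24 hr at 30 deg C and growth is quantified by BacTiter-Glo.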
Abeta yeast res: restores growth of yeast expressing A-beta42 peptide | yeast expressing A-beta42, growth rescue, OD600, 48 h; response scale: 0% DMSO, 100% iron-clioquinol control | Potency, µM (highest dose often 46.1 µM), hits mostly activators | 410,000 compounds, 0.063% hits; further: nearly all actives have a fitted effect of over 55% in size
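Growth rescue measured by 600 nm absorbance after 48 h yeast culture at 30 C with compound. Values normalized between DMSO and an equimolar ferric chloride plus clioquinol control.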
ClpP mod: qHTS Assay for Activators of ClpP; ATP-dependent Clp protease proteolytic subunit (Bacillus subtilis (strain 168)), P80244; purified B. subtilis ClpP, FRET peptide cleavage, 20 min; Potency, µM (doses to about 57.5 µM); 340,000 compounds, 1.9% hits; AID 651965, 2013; active means well fitted falling curve with a large enough effect; inconclusive means small, poorly fitted or top-dose-only effect; inactive means no such curve, though single readings can be large or run the other way; further: the source files actives as falling curves though it sought activators and does not explain the sign; nearly all actives have a fitted effect of over 65% in size
Target sequence (P80244 whole entry, looked up): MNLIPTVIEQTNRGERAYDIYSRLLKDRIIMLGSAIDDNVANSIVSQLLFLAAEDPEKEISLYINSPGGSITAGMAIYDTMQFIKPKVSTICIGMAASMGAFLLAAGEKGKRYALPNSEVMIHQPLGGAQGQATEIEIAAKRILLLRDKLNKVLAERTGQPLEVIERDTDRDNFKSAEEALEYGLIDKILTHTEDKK
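ClpP 10 microg/mL final, pH 8 Tris/KCl buffer with BSA, glycerol, Tween-20; compound pinned in; FRET-FV substrate; RT 20 min; Ex320/Em430; ΔFRET vs ADEP 5.8 microM, DMSO, no enzyme.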
FUS suppressor: rescues growth of FUS-expressing yeast; Potency, µM (titrated, usually from 76.6 µM), actives largely listed as activators; 390,000 compounds, 0.24% hits; AID 1347120; S. cerevisiae FUS-expressing, growth rescue, OD600, 24 h; further: nearly all actives have a fitted effect of over 55% in size
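Absorbance at 600 nm, taken 24hr after compound addition, measured rescue of FUS-yeast growth at 30C. Induction used 2% galactose with seeding at OD 0.005. Controls: CP55940 from 92uM final, DMSO only.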
Mm-Cpn inhibitor: inhibitors of Methanococcus maripaludis chaperonin TRiC (MmCpn); 330,000 compounds, 0.031% hits; purified Mm-Cpn ATPase, ADP Transcreener TR-FRET; Potency, µM (titrated, usually from 76.9 µM), usual class: inhibitors; AID 504842; further: nearly all actives have a fitted effect of over 80% in size
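Inhibition of chaperonin ATP hydrolysis is measured as reduced ADP production, detected by competitive TR-FRET in which signal falls with ADP. Final enzyme 25 nM and ATP 10 uM, reacted 30 min at 37°C.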
A number is an active result; n = inactive; u = inconclusive; x = not tested or not shown; [ ] = dose if it differs, or a comment. The list is not random: actives were taken first. Their share in the collection is about 3.6%. Unless noted, the call rests on the fitted dose curve; in most records, active means well fitted curve in the direction sought with a large enough effect; inconclusive means small, poorly fitted or top-dose-only effect, or another doubt; inactive means no such curve, though single readings can be large; an effect the other way counts as inactive or inconclusive.

SMILES | aSyn yeast inh | TDP-43 yeast inh | Abeta yeast res | ClpP mod | FUS suppressor | Mm-Cpn inhibitor
COc1ccc(CC(NC(C)=O)C(=O)NC2CCN(c3nc(C)cc(C)c3C#N)CC2)c(OC)c1 (stereo not given) | n | n | n | 12.6µM | n | n
C=CC(=O)N1CCC[C@@H](n2nc(-c3ccc(Oc4ccccc4)cc3)c3c(N)ncnc32)C1 | n | x | x | x | x | x
CCOc1ccc(NC(=O)CC2C(=O)N(c3cccc(C)c3)C(=O)N2CCC2=CCCCC2)cc1 (stereo not given) | x | n | n | n | 35.5µM | x
O=C(c1ccc(Cl)c(Cl)c1)N1CCN(c2ccnc3cc(Cl)ccc23)CC1 | x | x | x | x | n | x
CCC(Sc1nc2nccnc2c(=O)n1Cc1ccccc1Cl)C(=O)NC1CCCCC1 (stereo not given) | x | n | n | n | n | x
COc1ccccc1CNC(=O)c1cc2cccc3c2n1CCS3 | x | n | n | u | n | x
Cc1ccccc1-c1nc2c(s1)CCc1onc(-c3ccc(Cl)cc3)c1-2 | n | n | n | u | n | n
O=C(COC(=O)/C=C/c1ccccc1)NC1CC1 | n | n | n | n | n | n
Cc1onc(-c2c(F)cccc2Cl)c1C(=O)c1ccc(F)cc1 | n | 13µM | n | n | n | n
Cc1ccc(NC(=O)c2cc(S(=O)(=O)NCCC3=CCCCC3)ccc2F)cc1 | n | 22µM | n | n | x | n
CC1=C(C(=O)OCc2ccc3nsnc3c2)N2C(=O)[C@@H](NC(=O)OCc3ccc4nsnc4c3)[C@H]2SC1 | x | x | x | n | x | x
CCOc1ccc(OC(=O)c2cn(-c3cccc(OC)c3)c(=O)c3ccccc23)cc1 | x | n | n | n | n | x
Nc1ccc2c(c1)C(=O)N(CCCCCC(=O)O)C2 | n | n | n | 16µM | n | n
Clc1ccc(OCc2nnc(-c3ccccc3Br)o2)cc1 | n | n | n | n | n | n
Cc1cccc(OCCCN2C(=O)C(=O)c3cc(C)ccc32)c1 | n | 14µM | n | n | n | n
CN(C)S(=O)(=O)c1ccc(N2CCCC2)c(C(=O)Nc2nc3c(ccc4ccccc43)s2)c1 | n | n | n | 28µM | x | u
Oc1ccc(Cl)cc1C=Nc1ccc2c3c(cccc13)CC2 | n | n | n | n | n | n
COc1ccc(CCNC(c2ccc(F)cc2)c2nnc(-c3ccccc3Cl)o2)cc1OC (stereo not given) | x | n | n | n | u | x
CCc1nnc(NC(=O)c2nc(S(=O)(=O)Cc3ccccc3)ncc2Cl)s1 | n | n | n | x | n | n
Cc1cc(NCCCN2CCOCC2)n2c(nc3ccccc32)c1C#N | n | n | n | n | n | n
CCc1ccc(NC(=O)c2ccc3ncsc3c2)cc1 | x | x | x | x | x | n
CCN(CC)C(=O)C[n+]1ccc(C(N)=O)cc1 | n | n | n | n | n | n
CCN1CCc2c(sc(N)c2C#N)C1 | n | n | n | 28µM | n | n
COC(=O)c1cc2ccccc2c(-c2c(OC)c(C(=O)OC)cc3ccccc23)c1OC | n | u | n | 25µM | u | n
Cc1ccc(NC(=O)c2nc[nH]c2C(=O)N[C@H](C)c2ccccc2)cc1 | u | n | u | n | n | n
SMILES | aSyn yeast inh | TDP-43 yeast inh | Abeta yeast res | ClpP mod | FUS suppressor | Mm-Cpn inhibitor
O=C(NCc1ccc2c(c1)OCO2)c1cc([N+](=O)[O-])ccc1N1CCCCC1 | n | 20µM | n | n | x | n
O=C(CC1CC2CCC1C2)Nc1nc(-c2ccccn2)cs1 (stereo not given) | 25µM | 18µM | 14µM | x | n | n
COc1ccc(NC(=O)Nc2cccc3c2O[C@H](CN(C)C(=O)Nc2ccc(OC)cc2)[C@@H](C)CN([C@H](C)CO)C3=O)cc1 | n | n | n | n | 31.6µM | n
Cc1ccc(NC(=O)c2cc(C)n(-c3ccccc3)c2C)cc1 | n | 25µM | n | n | n | n
CN(c1ccc(C(=O)Nc2ccc3c(c2)n(C)c(=O)n3C)cc1)S(C)(=O)=O | n | n | n | 25µM | n | n
Cc1cccc2nc(-c3ccccc3)nc(N3CCC(O)(c4ccc(Cl)cc4)CC3)c12 | n | n | n | 14.1µM | u | n
COc1ccc(-c2nc(NC(=O)CSc3nnc(C)s3)ns2)cc1 | n | n | n | 17.8µM | n | n
O=c1nc2c(-c3ccccc3F)n[nH]n2c2ccccc12 | n | n | n | 28µM | n | n
Cn1c(C(=O)NN)cc2cc(Oc3ccccc3)ccc21 | n | n | n | n | n | n
CCOC(=O)N1CCN(C(=O)C[C@@H]2C[C@@]3(C(=O)OCC)CCC=C3N(Cc3cccc4ccccc34)C2=O)CC1 | n | 15.8µM | n | n | n | x
COc1cc(CN2C(=O)C(CCc3ccccc3)ON=C2c2cnccn2)cc(OC)c1 (stereo not given) | n | 35µM | n | n | n | x
O=C(N/N=C/c1c[nH]c2ccc(Br)cc12)c1ccn(Cc2ccc(Cl)cc2Cl)n1 | n | n | n | u | 28µM | n
COc1ccc(C2C3=C(CCCC3=O)Nc3ccc4ncccc4c32)cc1OC (stereo not given) | n | n | n | 6.3µM | n | n
N#Cc1c(N)sc(=S)c2c1CCN(Cc1ccccc1)C2 | x | x | x | x | x | n
c1ccc(-c2nnc3sc(-c4csc5c4CCCC5)nn23)cc1 | n | 20µM | n | n | x | n
Cc1ccc(NC(=O)CN(C)S(=O)(=O)c2ccc3nc(C)sc3c2)c(C)c1 | x | n | n | n | n | x
O=C(CCNc1ccc(Cl)cc1)c1cccs1 | n | n | n | n | n | n
CCOc1ccccc1Nc1cc(C)c2cccc(C)c2n1 | n | n[1.82 µM] | n | x | n | n
CCOC(=O)c1sc(NC(=O)CSc2n[nH]c(-c3ccncc3)n2)c(C#N)c1C | n | n | n | n | n | n
CCNC(=S)N/N=C(\C)c1ccc2ccccc2c1OC(F)F | n | u | 5.62µM | n | u | n
Cc1ccccc1-n1c(-c2csc(C)c2C)n[nH]c1=S | n | u | 4.5µM | n | n | n
Brc1ccc(OCc2nnnn2-c2ccccc2)cc1 | n | 22µM | n | x | n | n
CC1CCN(c2nnc(-n3cccc3CNc3cccc(F)c3)s2)CC1 | n | u | n | n | n | x
O=C(CCCn1c(=O)c2ccccc2n(CC(=O)Nc2cccc(C(F)(F)F)c2)c1=O)NCc1ccc2c(c1)OCO2 | x | n | n | n | n | x
COc1cccc(/C=C/C(=O)OCC(=O)c2c(N)n(C)c(=O)n(C)c2=O)c1 | n | n | n | 25.1µM | x | n
COc1ccc(C)cc1NC(=O)Cn1c(=O)ccc2cc(S(=O)(=O)N3CCC(C)CC3)ccc21 | x | n | n | n | u | x
Cc1cc(N/N=C/c2ccc(O)c(C)c2O)nc(-c2ccccc2O)n1 | n | 10µM | n | n | n | n
c1cc(-c2cccs2)nc(-c2cccs2)c1 | n | n | n | x | n | n
O=C(COC(=O)/C=C/c1ccccc1)NCc1ccco1 | n | n | n | n | n | x
CCN1CCCC1CNC(=O)c1cc2c(-c3cccc(OC)c3)nn(C)c2s1 (stereo not given) | n | n | n | 32µM | n | n
